Inconclusive results are not listed. Where a call stands in place of a potency, no number is given. Unmarked numbers belong to inactive results. Calls of active or inactive are those of the source. Unless noted, the call rests on the fitted dose curve; in most records, active means well fitted curve in the direction sought with a large enough effect in the repeat runs; inconclusive means weak or mixed curves; inactive means no such curve, though single readings can be large; an effect the other way counts as inactive or inconclusive.
assay: qHTS assay to identify small molecule agonists of the progesterone receptor (PR) signaling pathway - cell viability counter screen (AID 1346799; calls by dose curve; further: nearly all actives have a fitted effect of over 45% in size); conditions: PR-UAS-bla HEK293T viability, CellTiter-Glo luminescence, 16 h; series mostly up to 92.4 µM
Method in brief: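 Using the same plates as the PR reporter screen, HEK293T PR-UAS-bla cells received compounds for 16 hr at 37C and were then lysed with CellTiter-Glo; luminescence was read 30 min later at room temperature.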

Structure (SMILES) | Potency | activity change, negative = cytotoxicity
CCOC(=O)Cn1cccc1-c1nc(-c2ccc(OC)cc2)c(-c2ccc(OC)cc2)s1 | inactive | 
C=Cc1cccc(C)c1 | inactive | 
Nc1nc(N)nc(-c2cc(Cl)ccc2Cl)n1 | inactive | 
CCCCCC(C)OC(=O)COc1ccc(Cl)c2cccnc12 (stereo unspecified) | inactive | 
O=C1OC2(c3ccc(O)cc3Oc3cc(O)ccc32)c2ccc(N=C=S)cc21 | inactive | 
CC(C)(C)NSc1nc2ccccc2s1 | inactive | 
CCCCC(CC)COC(=O)CCCCC(=O)OCc1ccccc1 (stereo unspecified) | inactive | 
Cc1c(C)c2c(c(C)c1OC(=O)c1cccnc1)CC[C@@](C)(CCC[C@H](C)CCC[C@H](C)CCCC(C)C)O2 | inactive | 
[Cu+] | inactive | 
O=C(O)c1cc(-c2ccc(F)cc2F)ccc1O | inactive | 
O=C1c2ccccc2C(=O)N1SC1CCCCC1 | inactive | 
NC(=S)NC(N)=S | inactive | 
C=CCCC(=O)/C=C/C1C(C)=CCCC1(C)C (stereo unspecified) | inactive | 
CC/C=C\CCCCCO | inactive | 
CC1(C)CC(O)CC(C)(C)N1 | inactive | 
OC[C@H]1O[C@H](O[C@H]2O[C@H](CO)[C@@H](O)[C@H](O)[C@H]2O)[C@H](O)[C@@H](O)[C@@H]1O | inactive | 
C[C@H]1NCc2cc(-c3ccc4c(=O)c(C(=O)O)cn(C5CC5)c4c3OC(F)F)ccc21 |  | -10.9% [at 19 µM]

assay: qHTS assay to identify small molecule antagonists of the TGF-beta/Smad signaling pathway - cell viability counter screen (AID 1346824); conditions: SBE-bla HEK293T viability, CellTiter-Glo luminescence; series mostly up to 76.8 µM; further: nearly all actives have a fitted effect of over 50% in size
Method in brief: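 SBE-bla HEK 293T cells were plated overnight at 37 C, then given compounds in DMSO plus TGF-beta1 (added as 0.25 ng/mL solution) for 5 hr. After the bla read, CellTiter-Glo was added to the same wells and luminescence read after 30 min at room temperature.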

Structure (SMILES) | Potency | viability change, negative = cytotoxic
Cc1ccc(C)cc1 | inactive | 
COC(=O)c1ccccc1C | inactive | 
Cc1ccc(C(C)C)cc2c(C)ccc1-2 | inactive | 
CCc1ccc(Br)cc1 | inactive | 
CC(C)NC[C@@H](O)COc1ccc(CC(N)=O)cc1 | inactive | 
CCC(C)[O-].CCC(C)[O-].CCOC(=O)/C=C(/C)[O-].[Al+3] | inactive | 
COC(C)=O | inactive | 
CC(C)CCOC(=O)/C=C/c1ccccc1 | inactive | 
Cc1cccc(C)c1NC(=O)c1ccc(N)cc1 | inactive | 
C=CCn1c(=O)n(CC=C)c(=O)n(CC=C)c1=O | inactive | 
O[C@@H]([C@H](O)[C@H](O)CBr)[C@H](O)CBr | inactive | 
CC(C)Cn1cnc2c(N)nc3ccccc3c21 |  | 1.27% [at 15.8 µM]
CC(C)CCCCCOC(=O)CCS | inactive | 
CCCC[P+](C)(CCCC)CCCC | inactive | 
Sc1nc2ccccc2s1 | inactive | 
O=C(/C=C/c1ccc(O)c(O)c1)O[C@@H](C(=O)O)[C@@H](OC(=O)/C=C/c1ccc(O)c(O)c1)C(=O)O | inactive | 
NC[C@H]1O[C@H](O[C@H]2[C@H](O[C@@H]3O[C@H](CO)[C@@H](O)[C@H]3O)C(O)[C@H](N)C[C@@H]2N)[C@H](N)[C@@H](O)[C@@H]1O (stereo partly specified) |  | -16.4% [at 6.97 µM]
Cc1c(C)c2c(c(C)c1O)CC[C@@](C)(CCC[C@H](C)CCC[C@H](C)CCCC(C)C)O2 | inactive | 
Cc1c(F)c(N2CCNC(C)C2)cc2c1c(=O)c(C(=O)O)cn2C1CC1 (stereo unspecified) | inactive | 

Structure (SMILES) | Potency | viability change, negative = cytotoxic
OC[C@@H](O)[C@@H](O)CO | inactive | 
CCCCCc1ccc(Cl)cc1 | inactive | 
CCOC(=O)Cn1cccc1-c1nc(-c2ccc(OC)cc2)c(-c2ccc(OC)cc2)s1 | inactive | 
C=Cc1cccc(C)c1 | inactive | 
Nc1nc(N)nc(-c2cc(Cl)ccc2Cl)n1 | inactive | 
CCCCCC(C)OC(=O)COc1ccc(Cl)c2cccnc12 (stereo unspecified) | inactive | 
O=C1OC2(c3ccc(O)cc3Oc3cc(O)ccc32)c2ccc(N=C=S)cc21 | inactive | 
CC(C)(C)NSc1nc2ccccc2s1 | inactive | 
CCCCC(CC)COC(=O)CCCCC(=O)OCc1ccccc1 (stereo unspecified) | inactive | 
Cc1c(C)c2c(c(C)c1OC(=O)c1cccnc1)CC[C@@](C)(CCC[C@H](C)CCC[C@H](C)CCCC(C)C)O2 | inactive | 
[Cu+] | inactive | 
O=C(O)c1cc(-c2ccc(F)cc2F)ccc1O | inactive | 
O=C1c2ccccc2C(=O)N1SC1CCCCC1 | inactive | 
NC(=S)NC(N)=S | inactive | 
C=CCCC(=O)/C=C/C1C(C)=CCCC1(C)C (stereo unspecified) | inactive | 
CC/C=C\CCCCCO | inactive | 
CC1(C)CC(O)CC(C)(C)N1 | inactive | 
OC[C@H]1O[C@H](O[C@H]2O[C@H](CO)[C@@H](O)[C@H](O)[C@H]2O)[C@H](O)[C@@H](O)[C@@H]1O | inactive | 
C[C@H]1NCc2cc(-c3ccc4c(=O)c(C(=O)O)cn(C5CC5)c4c3OC(F)F)ccc21 |  | -2.18% [at 15.8 µM]

assay: qHTS assay to identify small molecule agonists of the TGF-beta/Smad signaling pathway - cell viability counter screen (AID 1346829); conditions: SBE-bla HEK293T viability, CellTiter-Glo luminescence, 5 h; series mostly up to 76.8 µM; further: top concentration of the series differs between compounds; nearly all actives have a fitted effect of over 45% in size
Method in brief: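 Here the cytotoxicity of library compounds is measured in SBE-bla HEK 293T cells treated for 5 hr, using CellTiter-Glo added to wells already read for the beta-lactamase reporter.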

Structure (SMILES) | Potency | activity change, negative = cytotoxicity
Cc1ccc(C)cc1 | inactive | 
COC(=O)c1ccccc1C | inactive | 
CCc1ccc(Br)cc1 | inactive | 
CCC(C)[O-].CCC(C)[O-].CCOC(=O)/C=C(/C)[O-].[Al+3] | inactive | 
COC(C)=O | inactive | 
CC(C)CCOC(=O)/C=C/c1ccccc1 | inactive | 
Cc1cccc(C)c1NC(=O)c1ccc(N)cc1 | inactive | 
C=CCn1c(=O)n(CC=C)c(=O)n(CC=C)c1=O | inactive | 
O[C@@H]([C@H](O)[C@H](O)CBr)[C@H](O)CBr | inactive | 
CC(C)Cn1cnc2c(N)nc3ccccc3c21 |  | 6.14% [at 15.8 µM]
Sc1nc2ccccc2s1 | inactive | 
O=C(/C=C/c1ccc(O)c(O)c1)O[C@@H](C(=O)O)[C@@H](OC(=O)/C=C/c1ccc(O)c(O)c1)C(=O)O | inactive | 
Cc1c(F)c(N2CCNC(C)C2)cc2c1c(=O)c(C(=O)O)cn2C1CC1 (stereo unspecified) | inactive | 
OC[C@@H](O)[C@@H](O)CO | inactive | 
CCCCCc1ccc(Cl)cc1 | inactive | 
CCOC(=O)Cn1cccc1-c1nc(-c2ccc(OC)cc2)c(-c2ccc(OC)cc2)s1 | inactive | 
C=Cc1cccc(C)c1 | inactive | 
CCCCCC(C)OC(=O)COc1ccc(Cl)c2cccnc12 (stereo unspecified) | inactive | 
O=C1OC2(c3ccc(O)cc3Oc3cc(O)ccc32)c2ccc(N=C=S)cc21 | inactive | 
CC(C)(C)NSc1nc2ccccc2s1 | inactive | 
CCCCC(CC)COC(=O)CCCCC(=O)OCc1ccccc1 (stereo unspecified) | inactive | 
Cc1c(C)c2c(c(C)c1OC(=O)c1cccnc1)CC[C@@](C)(CCC[C@H](C)CCC[C@H](C)CCCC(C)C)O2 | inactive | 
[Cu+] | inactive | 
O=C(O)c1cc(-c2ccc(F)cc2F)ccc1O | inactive | 
O=C1c2ccccc2C(=O)N1SC1CCCCC1 | inactive | 
CC/C=C\CCCCCO | inactive | 

— PubChem BioAssay (Tox21)
